Legend:
Format in all cases: functional
[1] = target: Solute carrier family 2, facilitated glucose transporter member 1 (Homo sapiens) (UniProt P11166); test: ST_JUDE_LEISH: Cytotoxicity at 2uM final concentration against transgenic Leishmania Mexicana promastigotes LmGLUT1 that are glucose transport deficient and complemented with the human glucose transporter GLUT1. Activity is measured by DNA content using SYBR green in vitro
[2] = target: Hexose transporter 1 (Plasmodium falciparum) (UniProt O97467); test: ST_JUDE_LEISH: Cytotoxicity at 2uM final concentration against transgenic Leishmania Mexicana promastigotes LmPfHT that are glucose transport deficient and complemented with the Plasmodium falciparum hexose transporter. Activity is measured by DNA content using SYBR green in vitro
[3] = target: Glucose transporter (Leishmania mexicana) (UniProt O61059); test: ST_JUDE_LEISH: Cytotoxicity at 2uM final concentration against transgenic Leishmania Mexicana promastigotes LmGT2 that are glucose transport deficient and complemented with the L. Mexicana glucose transporter 2. Activity is measured by DNA content using SYBR green in vitro

Solute carrier family 2, facilitated glucose transporter member 1 (Homo sapiens), sequence (P11166 whole entry): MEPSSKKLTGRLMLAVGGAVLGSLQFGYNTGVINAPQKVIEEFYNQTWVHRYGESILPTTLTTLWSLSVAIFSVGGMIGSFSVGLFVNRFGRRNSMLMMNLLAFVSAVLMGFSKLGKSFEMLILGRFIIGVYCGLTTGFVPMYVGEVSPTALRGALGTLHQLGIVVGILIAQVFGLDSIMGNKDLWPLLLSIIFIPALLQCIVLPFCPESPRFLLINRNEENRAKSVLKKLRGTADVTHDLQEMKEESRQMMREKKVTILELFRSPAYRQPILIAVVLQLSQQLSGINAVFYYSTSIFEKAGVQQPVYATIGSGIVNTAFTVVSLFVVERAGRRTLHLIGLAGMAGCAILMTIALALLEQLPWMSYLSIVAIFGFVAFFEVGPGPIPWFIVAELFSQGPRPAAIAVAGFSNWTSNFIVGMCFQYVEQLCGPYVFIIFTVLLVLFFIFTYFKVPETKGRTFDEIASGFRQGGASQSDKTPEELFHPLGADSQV

Row | Compound | inhibition [1] [%] | inhibition [2] [%] | inhibition [3] [%]
1 | COc1ccc2nccc([C@@H](O)CN3CCC(NCc4ccc5c(c4)nnn5C(C)C)CC3)c2c1 | 18.3 | 20.9 | 5
2 | CCCc1cc(OC)c(CC2c3cc(O)c(C)cc3CCN2C)cc1OC (stereo unspecified) | -2.27 | -4.03 | 3.59
3 | CC1(C)[C@H]2CC[C@@H](CNc3nc(NCC(=O)Nc4ccc5ccccc5c4)nc(N4CCC(N5CCCC5)CC4)n3)[C@@H]1C2 | 0.95 | 2.52 | 2.89
4 | Cc1cc(N/N=C/c2ccccc2[N+](=O)[O-])c2cccc(C)c2n1 | 11.2 | 13.9 | 7.94
5 | COc1ccc(-c2nc(NC(=O)CS(=O)(=O)c3ccc(OC)cc3)sc2C)cc1 | 2.15 | 2.85 | 3.47
6 | Cc1ccc(-n2cc(CNCCCn3ccnc3)c(-c3cccc(C)c3)n2)cc1 | 4.3 | 6.62 | 3.71
7 | CC(C)c1ccc(S(=O)(=O)N(c2ccc3c(c2)OCO3)C2CCN(Cc3ccccc3)C2)cc1 (stereo unspecified) | -0.01 | -0.17 | 0.98
8 | COc1ccc(C(=O)Nc2ccc3nc(N4CCCCC4)cc(C)c3c2)cc1[N+](=O)[O-] | 2.05 | 3.3 | 2
9 | CC1CCCCC1N(C)C1CCN(CCCNC(=O)C=Cc2ccc(Cl)cc2Cl)CC1 (stereo unspecified) | -1.12 | -1.99 | 1.66
10 | O=C(NC1CC1)c1ccc(N2CCCC(COc3ccc4c(c3)CCCC4)C2)nc1 (stereo unspecified) | 2.1 | 1.8 | 1.93
11 | CN(CC1CCC(NC(=O)/C=C/c2ccc(Cl)c(Cl)c2)CC1)C1CCC(c2c[nH]c3ccccc23)CC1 (stereo unspecified) | -0.25 | 0.8 | 2.15
12 | COc1ccc(C(=O)CCC(=O)N(CCC2CCCN2C)Cc2ccc(-c3ccc(CNCCc4ccc(S(C)(=O)=O)cc4)cn3)cc2)cc1F (stereo unspecified) | 11.4 | 9.98 | 9.19

Source: ChEMBL document CHEMBL3433997, “St. Jude Leishmania screening dataset” (2016)
